Assays:
Format in all cases: functional
Plasmodium falciparum [1] = assay: GSK_TCMDC: Inhibition of Plasmodium falciparum 3D7 in whole red blood cells, using parasite LDH activity as an index of growth. Test compounds present at 2uM
Plasmodium falciparum [2] = assay: GSK_TCMDC: Inhibition of Plasmodium falciparum Dd2 in whole red blood cells, using parasite LDH activity as an index of growth. Test compounds present at 2uM
HepG2 = assay: GSK_TCMDC: Percent inhibition of human HepG2 cell line. Test compounds present at 10uM.

| SMILES | Inhibition (Plasmodium falciparum [1]) [%] | Inhibition (Plasmodium falciparum [2]) [%] | Inhibition (HepG2) [%] |
| --- | --- | --- | --- |
| Cn1ccnc1CNC(=O)c1ccc(-c2cccc(-c3nc4cc(F)ccc4[nH]3)c2)cc1 | 96 | 8 | 8 |
| CCOc1ccc(C(C)NC(=O)c2cc(Cl)ccc2OC)cc1OCC (stereo not given) | 100 | 99 | 0 |
| COC(=O)c1sc(-c2ccc(Cl)cc2)cc1N(CCCN1CCC(N2CCCCC2)CC1)S(=O)(=O)c1ccc(C)cc1 | 100 | 86 | 25 |
| Cc1ccc(Nc2nc3cc(N(C)c4ccnc(Nc5cccc(CS(C)(=O)=O)c5)n4)ccc3o2)cc1.O=C(O)C(F)(F)F | 90 | 16 | 0 |
| O=C(NC1CC1)c1ccc(N2CCC(Oc3ccc(F)cc3)CC2)nc1 | 89 | 79 | 0 |

— ChEMBL document CHEMBL1157539, “Thousands of chemical starting points for antimalarial lead identification” (Nature, 2010)
